Data from PubChem BioAssay (NCATS).
Records with an inconclusive call do not appear. Unmarked numbers belong to inactive results. Calls follow the shape of the dose curve; as a rule, active = well fitted cell-killing curve with a large enough effect; inconclusive = small, poorly fitted or top-dose-only effect, or effect the other way; inactive = flat fitted curve, though single readings scatter.

The compounds below were run on OV90 (assay: Primary qHTS to identify gynecologic anti-cancer compounds using libraries of approved drugs and bioactive compounds (AID 1345084; also: nearly all actives have a fitted effect of over 55% in size)). Conditions: Gynecologic cancer cell panel viability, ATPlite luminescence, 48 h; series mostly up to 57.5 µM; activity change, negative = cytotoxicity: at the top concentration.
Summary of the method: (§1)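 Measured: luminescence after ATPlite addition (15 min, RT). Exposure: 48 h, 37 C, 5% CO2.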
% is scaled to controls: 0 for no effect and ±100 for the full control effect.

| SMILES | activity change, negative = cytotoxicity |
| --- | --- |
| C[C@@H]1C(=O)O[C@H](C)[C@H]1C[C@@H](O)[C@](C)(O)[C@H]1CC[C@@]2(O)C3=CC(=O)[C@@H]4C[C@@H](O)[C@@H](O)C[C@]4(C)C3CC[C@]12C (stereo not given in full) | 9.69% [at 25.3 µM] |
| CC1(CO)CC(O)C2(C)CCC3(C)C(=CCC4C5(C=O)CCC(OC6OC(C(=O)O)C(O)C(O)C6OC6OC(C(=O)O)C(O)C(O)C6O)C(C)(C)C5CCC43C)C2C1 (stereo not given) | 0.842% [at 11.6 µM] |
| C[C@@H]1O[C@@H](O[C@H]2[C@H](O[C@H]3[C@H](O[C@H]4CC[C@@]5(C)C(CC[C@]6(C)C5CC=C5[C@@H]7CC(C)(C)CC(=O)[C@]7(C)CC[C@]56C)[C@@]4(C)CO)O[C@H](C(=O)O)[C@@H](O)[C@@H]3O)O[C@H](CO)[C@H](O)[C@@H]2O)[C@H](O)[C@H](O)[C@H]1O (stereo not given in full) | -8.44% [at 11.6 µM] |
| CC1(C)CC[C@]2(C(=O)O)CC[C@]3(C)C(=CCC4[C@@]5(C)CC[C@H](O)C(C)(C)C5CC[C@]43C)C2C1 (stereo not given in full) | -3.79% [at 25.3 µM] |
| COc1cc(C(CO)C(OC2OC(CO)C(O)C(O)C2O)c2ccc(O)c(OC)c2)ccc1O (stereo not given) | 8.09% [at 25.3 µM] |
| COc1ccc2c(c1)C=C1Cn3c-2c(C2CCCCC2)c2ccc(cc23)C(=O)NS(=O)(=O)N(C)CCOCCN(C)C1=O | -38.7% |
| NC1(c2ccc(NC(=O)c3ccnc(-c4cc(C(=O)O)ccn4)c3)cc2)CC1 | -13.8% |
| C[C@@H]1CC[C@]2(C(=O)O)CC[C@]3(C)C(=CCC4[C@@]5(C)C[C@@H](O)[C@@H](O)C(C)(C)C5CC[C@]43C)C2[C@]1(C)O (stereo not given in full) | -3.8% [at 25.3 µM] |

What follows are compounds tested on PA-1 in the same assay as above. Conditions: Gynecologic cancer cell panel viability, ATPlite luminescence, 48 h; series mostly up to 57.5 µM; activity change, negative = cytotoxicity: at the top concentration.
Summary of the method: as §1

| SMILES | activity change, negative = cytotoxicity |
| --- | --- |
| Cc1ncc(NC(=O)c2ccc(CN3CCN(C)CC3)c(C(F)(F)F)c2)cc1Nc1nccc(-c2cccnc2)n1 | 18.6% |
| CC(O)CCc1ccc(O[C@@H]2O[C@H](CO)[C@@H](O)[C@H](O)[C@H]2O)cc1 (stereo not given in full) | -2.17% [at 38.5 µM] |
| COc1cc(Cc2cnc(N)nc2N)c(C(C)C)cc1OC | 26.5% |
| C[C@@H]1C[C@@H](O)[C@@]23CO[C@]2(CO)C[C@@H](O)CC3[C@@]12CC(c1ccoc1)OC2=O (stereo not given in full) | 4.87% [at 38.5 µM] |
| Cc1c(-c2ccc3c(c2)OCO3)oc2ccc(C(O)C(C)O)cc12 (stereo not given) | -25.7% [at 38.5 µM] |
| c1ccc2c(Nc3nnc(-c4ccncc4)s3)cccc2c1 | -27.8% |
| C=C1CCc2occ(C)c2[C@H]2[C@H]1[C@@]13O[C@@]1(C[C@@H](C)[C@H]3OC(C)=O)[C@H]1O[C@@]21C | 10.7% [at 38.5 µM] |
| COc1ccc(CCC(=O)c2c(O)cc(O[C@@H]3O[C@H](CO)[C@@H](O)[C@H](O)[C@H]3O[C@@H]3O[C@@H](C)[C@H](O)[C@@H](O)[C@H]3O)cc2O)cc1O | 5.14% |
| C=C1C(OC(C)=O)CCC2(C)CCC(C(C)(C)O)CC12 (stereo not given) | 11.4% |
| Cn1nccc1-c1ccccc1Oc1ccc(S(=O)(=O)Nc2nccs2)cc1C#N | 12.8% |
| CC(=O)O[C@@H]1CC2C(C)(C)C(=O)C=C[C@]2(C)C2CC[C@]3(C)C(=CC(=O)[C@@H]3c3ccoc3)[C@@]21C (stereo not given in full) | -0.222% [at 25.3 µM] |
| NC(=O)[C@@H]1CC[C@H](c2ccc(OCc3ccccc3F)cc2)N1 | -0.814% |

These compounds were tested on SKOV3 in the same assay as above. Conditions: Gynecologic cancer cell panel viability, ATPlite luminescence, 48 h; series mostly up to 57.5 µM; activity change, negative = cytotoxicity: at the top concentration.
Summary of the method: as §1

| SMILES | activity change, negative = cytotoxicity |
| --- | --- |
| Cc1ncc(NC(=O)c2ccc(CN3CCN(C)CC3)c(C(F)(F)F)c2)cc1Nc1nccc(-c2cccnc2)n1 | 11.3% |
| CC(O)CCc1ccc(O[C@@H]2O[C@H](CO)[C@@H](O)[C@H](O)[C@H]2O)cc1 (stereo not given in full) | 3.46% [at 38.5 µM] |
| C=C1C2(C)CC3C4(C)OC(C5OC56C4=CC(=O)OC6(C)C)C3(C)C13C(=O)OC(C)C3(O)C2=O (stereo not given) | 12.9% [at 25.3 µM] |
| COc1cc(/C=C/CO[C@@H]2O[C@H](CO)[C@@H](O)[C@H](O)[C@H]2O)cc(OC)c1O[C@@H]1O[C@H](CO)[C@@H](O)[C@H](O)[C@H]1O | 9.07% [at 25.3 µM] |
| Cc1onc(-c2ccccc2Cl)c1C(=O)N(C)c1ccc(Cl)cc1 | 0% |
| C/C=C(\C)C(=O)OC1C(C)C2(O)C3C=C(C)C(=O)C3CC(CO)=CC2C2C(C)(C)C12OC(C)=O (stereo not given) | -9.4% [at 25.3 µM] |
| COc1cc(Cc2cnc(N)nc2N)c(C(C)C)cc1OC | 13.2% |
| CC1=C2CC(C)(C)CC2C(O)C2=C(C1)C(=O)OC2O (stereo not given) | 20.8% |
| CC(C)C1(O)NC(=O)C(CC2(O)c3ccccc3N3C(=O)C(C)(C)NC32)n2c1nc1ccccc1c2=O (stereo not given) | 18.7% [at 25.3 µM] |
| C=C1CCc2occ(C)c2[C@H]2[C@H]1[C@@]13O[C@@]1(C[C@@H](C)[C@H]3OC(C)=O)[C@H]1O[C@@]21C | 1.58% [at 38.5 µM] |
| COc1ccc2c(c1)N1C(=O)C[C@@]34C=CC[N@+]5([O-])CC[C@H]2[C@H](CC3)[C@@]145 | -9.42% [at 38.5 µM] |
| CC(=O)OC1CC2(C)C(CCC(C)C23Cc2c(O)cc4c(c2O3)CNC4=O)C(C)(C)C1O (stereo not given) | 0% [at 25.3 µM] |
| O=C(O)CCc1cc2ccoc2cc1O[C@@H]1O[C@H](CO)[C@@H](O)[C@H](O)[C@H]1O | 5.44% [at 38.5 µM] |
| COc1ccc(CCC(=O)c2c(O)cc(O[C@@H]3O[C@H](CO)[C@@H](O)[C@H](O)[C@H]3O[C@@H]3O[C@@H](C)[C@H](O)[C@@H](O)[C@H]3O)cc2O)cc1O | 9.61% |
| C=C1C(OC(C)=O)CCC2(C)CCC(C(C)(C)O)CC12 (stereo not given) | 37.1% |
| CC(=O)Nc1cccc2c1c(Sc1ccc(Cl)cc1)c(C)n2CC(=O)O | 0.379% |
| CC(=O)O[C@@H](C[C@@H]1C=C(C)C(=O)O1)[C@H](C)[C@H]1CCC2[C@@]3(C)CC[C@H](O[C@@H]4O[C@H](CO)[C@@H](O)[C@H](O)[C@H]4O[C@@H]4O[C@@H](C)[C@H](O)[C@@H](O)[C@H]4O)C(C)(C)C3CC[C@@]2(C)[C@@]12COC(=O)C2 (stereo not given in full) | 14.4% [at 11.6 µM] |
| C[C@@H]1C(=O)O[C@H](C)[C@H]1C[C@@H](O)[C@](C)(O)[C@H]1CC[C@@]2(O)C3=CC(=O)[C@@H]4C[C@@H](O)[C@@H](O)C[C@]4(C)C3CC[C@]12C (stereo not given in full) | 7.43% [at 25.3 µM] |
| C[C@@H]1O[C@@H](O[C@H]2[C@H](O[C@H]3[C@H](O[C@H]4CC[C@@]5(C)C(CC[C@]6(C)C5CC=C5[C@@H]7CC(C)(C)CC(=O)[C@]7(C)CC[C@]56C)[C@@]4(C)CO)O[C@H](C(=O)O)[C@@H](O)[C@@H]3O)O[C@H](CO)[C@H](O)[C@@H]2O)[C@H](O)[C@H](O)[C@H]1O (stereo not given in full) | 0.762% [at 11.6 µM] |
| CC1(C)CC[C@]2(C(=O)O)CC[C@]3(C)C(=CCC4[C@@]5(C)CC[C@H](O)C(C)(C)C5CC[C@]43C)C2C1 (stereo not given in full) | -15.8% [at 25.3 µM] |
| COc1cc(C(CO)C(OC2OC(CO)C(O)C(O)C2O)c2ccc(O)c(OC)c2)ccc1O (stereo not given) | 12.6% [at 25.3 µM] |
| CC(=O)O[C@@H]1CC2C(C)(C)C(=O)C=C[C@]2(C)C2CC[C@]3(C)C(=CC(=O)[C@@H]3c3ccoc3)[C@@]21C (stereo not given in full) | -10.2% [at 25.3 µM] |
| NC1(c2ccc(NC(=O)c3ccnc(-c4cc(C(=O)O)ccn4)c3)cc2)CC1 | 0% |
| CC1=C2CC3C(CCC3(C)O)C(C)(O)CC2OC1=O (stereo not given) | 21.9% |
| Cc1nnc(-c2ccc3occ(-c4ccc(S(C)=O)cc4)c3c2)o1 (stereo not given) | -2.03% |
